Read-out in experiment [1]: Matrix Metallopeptidase 9 (MMP9), MMP9 (gene 4318)
Briefly: BSK_KF3CT_MMP9: BioMAP Diversity Plus: KF3CT Assay for Matrix Metallopeptidase 9 (MMP9) Biomarker Activity (AID 2283074).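 On AC50: MMP9 protein level quantified by ELISA in the co-culture.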 The following applies: primary human keratinocytes with fibroblasts; actives raise or lower the signal. Put shortly:
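Keratinocyte plus foreskin fibroblast human primary skin co-culture was dosed with chemical and MMP-9 was quantified by ELISA 24 h later. Bidirectional curve fitting used DMSO as negative control and activity baseline.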

Read-out in experiment [2]: urokinase plasminogen activator (uPA), PLAU (gene 5328)
Briefly: BSK_KF3CT_uPA: BioMAP Diversity Plus: KF3CT Assay for urokinase plasminogen activator (uPA) Biomarker Activity (AID 2283075). The following applies: primary human keratinocytes with fibroblasts; actives raise or lower the signal. The method in brief:
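Human keratinocyte plus foreskin fibroblast primary co-culture exposed to chemical for 24 h. uPA levels were quantified by ELISA, and activity was fitted bidirectionally against a DMSO negative-control baseline.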

Read-out in experiment [3]: CD40, CD40 (gene 958)
Kind of experiment: BSK_LPS_CD40: BioMAP Diversity Plus: LPS Assay for CD40 Biomarker Activity (AID 2283076). Conditions: primary human HUVEC with PBMC; actives raise or lower the signal. The method in brief:
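Using a multiplexed primary human co-culture (umbilical vein endothelium plus PBMC), CD40 was read by ELISA 24 h after dosing, with cytotoxicity tracked by sulforhodamine B staining of parallel cultures and activity fitted bidirectionally versus DMSO.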

Read-out in experiment [4]: E-selectin (Homo sapiens) (UniProt P16581)
Kind of experiment: BSK_LPS_Eselectin: BioMAP Diversity Plus: LPS Assay for Eselectin Biomarker Activity (AID 2283077). Conditions: primary human HUVEC with PBMC; actives raise or lower the signal. The method in brief:
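Dose chemical onto LPS-driven HUVEC/PBMC co-culture; after 24 h, run ELISA for E-selectin; fit up- and down-going responses relative to DMSO control.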

Read-out in experiment [5]: Interleukin-8 (IL8), CXCL8 (gene 3576)
Kind of experiment: BSK_LPS_IL8: BioMAP Diversity Plus: LPS Assay for Interleukin-8 (IL8) Biomarker Activity (AID 2283078). The following applies: primary human HUVEC with PBMC; actives raise or lower the signal. The method in brief:
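In this LPS system, chemical-treated human umbilical vein endothelium/PBMC co-cultures were harvested at 24 h for IL-8 ELISA.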

The nature of experiment [6]: BSK_LPS_SRB: Viability Assessment in the BioMAP Diversity Plus: LPS Assay (AID 2283079).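 Further: total protein by sulforhodamine B absorbance as a cytotoxicity measure; measured one day after compound addition; fitted in both directions against DMSO so loss or gain of signal counts.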 The following applies: primary human HUVEC with PBMC. Put shortly:
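Cytotoxicity endpoint in human endothelial–PBMC co-culture: 24 h exposure, then SRB (0.1%) staining, 560 nm read.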

Read-out in experiment [7]: Interleukin-1 alpha (IL1a), IL1A (gene 3552)
Briefly: BSK_LPS_IL1a: BioMAP Diversity Plus: LPS Assay for Interleukin-1 alpha (IL1a) Biomarker Activity (AID 2283080). Conditions: primary human HUVEC with PBMC; actives raise or lower the signal. Put shortly:
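Primary human HUVEC and PBMC co-culture stimulated with LPS is dosed and harvested at 24 h. Both increases and decreases in ELISA-measured IL-1a are scored relative to DMSO.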

Read-out in experiment [8]: Monocyte Chemoattractant Protein-1 (MCP1), CCL2 (gene 6347)
Kind of experiment: BSK_LPS_MCP1: BioMAP Diversity Plus: LPS Assay for Monocyte Chemoattractant Protein-1 (MCP1) Biomarker Activity (AID 2283081).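 On AC50: secreted MCP-1 protein quantified by ELISA in culture supernatant.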 Conditions: primary human HUVEC with PBMC; actives raise or lower the signal. The method in brief: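 Values derive from bidirectional fitting against DMSO of ELISA-measured MCP-1 in a human primary endothelial and mononuclear cell co-culture, 24 h after chemical addition under LPS activation.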

Experiment [9] can be described thus: BSK_LPS_PGE2: BioMAP Diversity Plus: LPS Assay for Prostaglandin E2 (PGE2) Biomarker Activity (AID 2283082).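 On AC50: secreted prostaglandin E2 measured by ELISA in LPS-stimulated co-culture.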 The following applies: primary human HUVEC with PBMC; actives raise or lower the signal. Put shortly: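 LPS-activated HUVEC/PBMC co-culture; cmpd dosed, 24 h; PGE2 by ELISA; bidirectional fit vs DMSO; SRB (0.1%, TCA-fixed, 560 nm) in parallel plates for overt cytotox.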

Read-out in experiment [10]: Macrophage colony-stimulating factor (MCSF), CSF1 (gene 1435)
Kind of experiment: BSK_LPS_MCSF: BioMAP Diversity Plus: LPS Assay for Macrophage colony-stimulating factor (MCSF) Biomarker Activity (AID 2283083). Conditions: primary human HUVEC with PBMC; actives raise or lower the signal. Put shortly:
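Bidirectional fit versus DMSO of ELISA-measured M-CSF in co-cultured human umbilical vein endothelial cells and PBMC, sampled 24 h after dosing.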

Read-out in experiment [11]: Tissue Factor, F3 (gene 2152)
Briefly: BSK_LPS_TissueFactor: BioMAP Diversity Plus: LPS Assay for Tissue Factor Biomarker Activity (AID 2283084). The following applies: primary human HUVEC with PBMC; actives raise or lower the signal. The method in brief:
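Read-out: CD142 ELISA, 24 h. System: LPS-driven human endothelial/PBMC co-culture. Analysis: up- or down-signal fitted against DMSO.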

Read-out in experiment [12]: Tumor necrosis factor (Homo sapiens) (UniProt P01375)
Kind of experiment: BSK_LPS_TNFa: BioMAP Diversity Plus: LPS Assay for Tumour Necrosis Factor alpha (TNFa) Biomarker Activity (AID 2283085). The following applies: primary human HUVEC with PBMC; actives raise or lower the signal. The method in brief: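 Read-out is ELISA of TNFa in primary human endothelial cell–PBMC co-cultures at 24 h after compound. Activity in either direction was fitted against DMSO.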

Read-out in experiment [13]: Vascular cell adhesion molecule 1 (VCAM1), VCAM1 (gene 7412)
Briefly: BSK_LPS_VCAM1: BioMAP Diversity Plus: LPS Assay for Vascular cell adhesion molecule 1 (VCAM1) Biomarker Activity (AID 2283086). Conditions: primary human HUVEC with PBMC; actives raise or lower the signal. Put shortly:
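HUVEC + PBMC co-culture, LPS system; compound 24 h; VCAM-1 by ELISA; bidirectional fit vs DMSO control; parallel SRB (0.1%, TCA-fixed, 560 nm) for cytotoxicity.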

Read-out in the next experiment: CD38, CD38 (gene 952)
Briefly: BSK_SAg_CD38: BioMAP Diversity Plus: SAg Assay for CD38 Biomarker Activity (AID 2283087). The following applies: primary human HUVEC with PBMC; actives raise or lower the signal. The method in brief: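 Human HUVEC plus PBMC co-culture stimulated with superantigen; CD38 measured by ELISA 24 h after chemical dosing. Fluorescence read-out, bidirectional fit against DMSO; cytotoxicity tracked in parallel by SRB and Alamar Blue.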

Read-out in experiment [14]: CD40, CD40 (gene 958)
Briefly: BSK_SAg_CD40: BioMAP Diversity Plus: SAg Assay for CD40 Biomarker Activity (AID 2283088). The following applies: primary human HUVEC with PBMC; actives raise or lower the signal. Put shortly:
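Endpoint derived by fitting increases or decreases versus DMSO controls. CD40 is detected by fluorescence ELISA in a human vascular co-culture of endothelium and PBMC at 24 h.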

Read-out in the next experiment: CD69, CD69 (gene 969)
Briefly: BSK_SAg_CD69: BioMAP Diversity Plus: SAg Assay for CD69 Biomarker Activity (AID 2283089).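 On AC50: cell surface CD69 protein quantified by ELISA with fluorescence detection.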 Conditions: primary human HUVEC with PBMC; actives raise or lower the signal. Put shortly: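 Endothelial/PBMC co-culture; chemical added; 24 h incubation; CD69 ELISA with fluorescence detection; bidirectional fit vs DMSO.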

Read-out in experiment [15]: Monocyte Chemoattractant Protein-1 (MCP1), CCL2 (gene 6347)
Briefly: BSK_SAg_MCP1: BioMAP Diversity Plus: SAg Assay for Monocyte Chemoattractant Protein-1 (MCP1) Biomarker Activity (AID 2283090). The following applies: primary human HUVEC with PBMC; actives raise or lower the signal. The method in brief:
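MCP-1 levels in the endothelial–PBMC SAg co-culture were quantified by ELISA at 24 h post-dosing; both increases and decreases versus DMSO scored. Cytotoxicity monitored by SRB total protein in parallel cultures.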

Read-out in experiment [16]: E-selectin (Homo sapiens) (UniProt P16581)
Briefly: BSK_SAg_Eselectin: BioMAP Diversity Plus: SAg Assay for Eselectin Biomarker Activity (AID 2283091). The following applies: primary human HUVEC with PBMC; actives raise or lower the signal. The method in brief: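 Endpoint values derive from bidirectional fitting relative to DMSO, using ELISA-measured E-selectin in a human vascular co-culture (umbilical vein endothelium plus PBMC) sampled 24 h after dosing.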

Read-out in experiment [17]: Monokine induced gamma interferon (MIG), CXCL9 (gene 4283)
Briefly: BSK_SAg_MIG: BioMAP Diversity Plus: SAg Assay for Monokine induced gamma interferon (MIG) Biomarker Activity (AID 2283092). The following applies: primary human HUVEC with PBMC; actives raise or lower the signal. The method in brief: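 Measures CXCL9 protein by ELISA in a human vascular primary-cell co-culture (umbilical vein endothelium with PBMC) 24 h after chemical addition. Activity is scored up or down from the DMSO control.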

The source made the active and inactive calls. How the source made its calls: active means hit-call score of the fitted dose curve at least 0.9, where 1 is the maximum; inactive means score below 0.9.

Chain of Tumor necrosis factor (Homo sapiens) (P01375 whole entry, looked up): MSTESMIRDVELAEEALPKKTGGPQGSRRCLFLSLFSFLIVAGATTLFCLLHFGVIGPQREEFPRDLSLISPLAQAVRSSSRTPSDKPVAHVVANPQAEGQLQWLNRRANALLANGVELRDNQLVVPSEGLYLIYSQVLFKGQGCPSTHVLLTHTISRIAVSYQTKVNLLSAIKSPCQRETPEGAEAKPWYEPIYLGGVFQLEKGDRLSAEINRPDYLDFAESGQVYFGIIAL
Chain of E-selectin (Homo sapiens) (P16581 whole entry, looked up): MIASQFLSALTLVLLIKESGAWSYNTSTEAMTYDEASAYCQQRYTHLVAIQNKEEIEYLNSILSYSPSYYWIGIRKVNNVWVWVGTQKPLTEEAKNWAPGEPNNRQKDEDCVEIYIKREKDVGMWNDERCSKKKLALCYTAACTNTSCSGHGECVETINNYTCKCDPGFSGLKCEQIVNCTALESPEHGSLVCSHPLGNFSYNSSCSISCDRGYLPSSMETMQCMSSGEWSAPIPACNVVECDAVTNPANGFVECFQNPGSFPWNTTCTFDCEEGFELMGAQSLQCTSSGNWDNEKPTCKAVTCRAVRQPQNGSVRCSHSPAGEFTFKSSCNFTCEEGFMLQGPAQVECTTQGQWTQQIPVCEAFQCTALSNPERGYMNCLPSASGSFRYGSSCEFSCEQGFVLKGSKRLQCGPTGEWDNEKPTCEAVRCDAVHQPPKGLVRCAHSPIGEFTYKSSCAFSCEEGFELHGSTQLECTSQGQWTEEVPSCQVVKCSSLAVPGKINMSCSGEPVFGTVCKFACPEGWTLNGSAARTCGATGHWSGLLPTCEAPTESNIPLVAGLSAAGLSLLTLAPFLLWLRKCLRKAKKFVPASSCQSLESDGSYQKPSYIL

As for `COCC(C)OCC(C)OCC(C)O` (stereo not given), the outcome in experiment [1] was “inactive”; in [2] it was “inactive”; with CD40, CD40 (gene 958) [3], “inactive”; in [4], “inactive”; in [5], “inactive”; in experiment [6], “inactive”. Besides, the result in experiment [7], in [8], in [9], in experiment [10], in [11] and in experiment [12] was inactive. Further, the outcome in experiment [13] is “inactive”; with CD38, CD38 (gene 952) it was “inactive”; with CD40, CD40 (gene 958) [14], “inactive”; with CD69, CD69 (gene 969), “inactive”; in experiment [15], “inactive”; in [16] it was “inactive”. Besides, the outcome in experiment [17] was inactive.

As for `COc1cccc([C@H](O)C2CCN(CCc3ccc(F)cc3)CC2)c1OC`, the outcome in experiment [1] is “inactive”; in [2], “inactive”; with CD40, CD40 (gene 958) [3], “inactive”; in [4] it was “inactive”; in experiment [5], “inactive”; in experiment [6] it was “inactive”. Besides, the result in experiment [7], in experiment [8], in experiment [9], in [10], in experiment [11] and in experiment [12] was inactive. In addition, the outcome in [13] is “inactive”; in the experiment with CD38, CD38 (gene 952), “inactive”; with CD40, CD40 (gene 958) [14] it was “inactive”; with CD69, CD69 (gene 969) it was “inactive”; in experiment [15] it was “inactive”; in experiment [16], “inactive”. Also, the result in experiment [17] was inactive.

`CCCCCCCCOC(=O)c1cc(O)c(O)c(O)c1`: the AC50 in experiment [1] was 8.92 µM (active); in experiment [2] it was 18.2 µM (active); in experiment [4], 36.6 µM (active); in experiment [5], 24.6 µM (active); in experiment [6] it was 25.6 µM (active); in experiment [7], 20 µM (active). The AC50 was 26.7 µM (active) in [8]; 5.32 µM (active) in experiment [9]; 31.9 µM (active) in experiment [10]; 32.4 µM (active) in [11]; 32.3 µM (active) in [12]; 30.6 µM (active) in experiment [13]. Moreover, the AC50 in the experiment with CD38, CD38 (gene 952) is 13.1 µM (active); with CD40, CD40 (gene 958) [14], 14.8 µM (active); in the experiment with CD69, CD69 (gene 969) it was 16.6 µM (active); in experiment [15], 20 µM (active); in [16], 16 µM (active); in experiment [17], 30.4 µM (active).

Take `O=CCCCC=O`: the AC50 is 24.9 µM (active) in experiment [1]; 32 µM (active) in experiment [2]; 32.9 µM (active) in experiment [7]; 37.3 µM (active) in experiment [10]; 32.7 µM (active) in experiment [12]; 33 µM (active) in experiment [13]. For the same compound, the AC50 was 29.8 µM (active) with CD40, CD40 (gene 958) [14] and 30.3 µM (active) in [16]. Besides, the outcome with CD40, CD40 (gene 958) [3] is “inactive”; in experiment [4] it was “inactive”; in experiment [5], “inactive”; in [6] it was “inactive”; in experiment [8], “inactive”; in experiment [9], “inactive”. Moreover, the outcome in experiment [11] is “inactive”; in the experiment with CD38, CD38 (gene 952), “inactive”; in the experiment with CD69, CD69 (gene 969), “inactive”; in experiment [15] it was “inactive”; in experiment [17] it was “inactive”.

A word on the AC50: it is the concentration giving half of the maximal activity seen.

The values above are taken from PubChem BioAssay (EPA / NIEHS).
